Source: PubChem BioAssay (EPA / NIEHS)
Calls of active or inactive are those of the source. The calls were made as follows: active = hit-call score of the fitted dose curve at least 0.9, where 1 is the maximum; inactive = score below 0.9.

Assays:
Details in all cases: mRNA level, 48 h; actives raise or lower the signal
[1] = read-out: Cytochrome P450 3A4 (Homo sapiens) (UniProt P08684); assay: LTEA_HepaRG_CYP3A4: Life Technologies and Expression Analysis (LTEA) Assay for CYP3A4 using HepaRG (AID 2283487)
Method in brief: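 CYP3A4 transcript measured by TaqMan qRT-PCR and normalized to three housekeeping genes after 48 h chemical exposure of human HepaRG cells. Top concentration 100 uM, half-log steps, 0.5% DMSO vehicle; gain or loss fitted against DMSO baseline.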

[2] = read-out: DNA damage-inducible transcript 3 (DDIT3), DDIT3 (gene 1649); assay: LTEA_HepaRG_DDIT3: Life Technologies and Expression Analysis (LTEA) Assay for DNA damage-inducible transcript 3 (DDIT3) using HepaRG (AID 2283488)
Method in brief: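 Changes in DDIT3 transcript, in either direction relative to 0.5% DMSO vehicle, were quantified by TaqMan qRT-PCR after 48 h chemical exposure of HepaRG cells at 8 concentrations, maximum 100 uM.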

[3] = read-out: Pro-epidermal growth factor (Homo sapiens) (UniProt P01133); assay: LTEA_HepaRG_EGF: Life Technologies and Expression Analysis (LTEA) Assay for Epidermal growth factor (EGF) using HepaRG (AID 2283489)
Method in brief: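 EGF expression changes in human HepaRG cells are scored by bidirectional fitting relative to 0.5% DMSO controls. Chemicals are tested at eight half-log concentrations up to 100 uM for 48 h in serum-free induction medium.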

[4] = read-out: Ezrin (EZR), EZR (gene 7430); assay: LTEA_HepaRG_EZR: Life Technologies and Expression Analysis (LTEA) Assay for Ezrin (EZR) using HepaRG (AID 2283491)
Method in brief: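 HepaRG, 48 h chemical exposure, 8-pt half-log series from 100 uM, 0.5% DMSO vehicle, duplicates. Read-out: EZR mRNA by TaqMan qRT-PCR (Fluidigm array), housekeeping-normalized; bidirectional curve fit vs DMSO baseline.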

[5] = read-out: Cytochrome P450 3A7 (Homo sapiens) (UniProt P24462); assay: LTEA_HepaRG_CYP3A7: Life Technologies and Expression Analysis (LTEA) Assay for CYP3A7 using HepaRG (AID 2283492)
Method in brief: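 Cells were thawed, plated, cultured 48 h, then treated for a further 48 h with chemicals (eight-point half-log series from 100 uM, 0.5% DMSO). RNA was isolated and CYP3A7 expression quantified by qRT-PCR normalised to ACTB, GAPDH and POLR2A.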

CYP3A5 (gene 1577) = assay: LTEA_HepaRG_CYP3A5: Life Technologies and Expression Analysis (LTEA) Assay for CYP3A5 using HepaRG (AID 2283493)
Method in brief: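 mRNA induction or loss of CYP3A5 assessed in HepaRG after 48 h dosing, 100 uM top concentration, duplicate wells; TaqMan qRT-PCR with ACTB, GAPDH, POLR2A normalization; 0.5% DMSO as negative control.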

[6] = read-out: Fatty Acid-Binding Protein 1 (FABP1), FABP1 (gene 2168); assay: LTEA_HepaRG_FABP1: Life Technologies and Expression Analysis (LTEA) Assay for Fatty Acid-Binding Protein 1 (FABP1) using HepaRG (AID 2283494)
Method in brief: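 Differentiated human HepaRG cells were exposed in duplicate for 48 h in serum-free induction medium to 8-point half-log concentration series topping at 100 uM in 0.5% DMSO. FABP1 mRNA measured by TaqMan qRT-PCR, normalized to ACTB/GAPDH/POLR2A; bidirectional fit versus DMSO.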

[7] = read-out: Cytochrome P450 4A22 (Homo sapiens) (UniProt Q5TCH4); assay: LTEA_HepaRG_CYP4A22: Life Technologies and Expression Analysis (LTEA) Assay for Cytochrome P450 4A22 (CYP4A22) using HepaRG (AID 2283495)
Method in brief: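 Cryopreserved HepaRG cells, plated and cultured 48 h, then switched to serum-free induction medium and treated 48 h (duplicates, up to 100 uM, half-log steps, 0.5% DMSO). Expression change of CYP4A22 was fitted bidirectionally against vehicle.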

[8] = read-out: Cytochrome P450 7A1 (Homo sapiens) (UniProt P22680); assay: LTEA_HepaRG_CYP7A1: Life Technologies and Expression Analysis (LTEA) Assay for Cytochrome P450 7A1 (CYP7A1) using HepaRG (AID 2283496)
Method in brief: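 Gene expression endpoint in human HepaRG liver cells treated for 48 h with test chemicals (up to 100 uM, 0.5% DMSO). Values come from bidirectional concentration-response fitting versus DMSO.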

[9] = read-out: Glutathione S-Transferase (GSTA2), GSTA2 (gene 2939); assay: LTEA_HepaRG_GSTA2: Life Technologies and Expression Analysis (LTEA) Assay for Glutathione S-Transferase (GSTA2) using HepaRG (AID 2283497)
Method in brief: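 Human HepaRG cells, plated 48 h, then exposed in serum-free induction medium for 48 h to eight half-log concentrations up to 100 uM in 0.5% DMSO, duplicate. GSTA2 mRNA by qRT-PCR, normalized to ACTB/GAPDH/POLR2A; bidirectional fit versus DMSO.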

[10] = read-out: Glutamate-cysteine ligase catalytic (GCLC), GCLC (gene 2729); assay: LTEA_HepaRG_GCLC: Life Technologies and Expression Analysis (LTEA) Assay for Glutamate-cysteine ligase catalytic (GCLC) using HepaRG (AID 2283498)
Method in brief: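 Differentiated human HepaRG cells, plated 48 h then switched to serum-free induction medium, were exposed in duplicate for 48 h to 8 half-log concentrations topping at 100 uM in 0.5% DMSO. GCLC mRNA was quantified by qRT-PCR against ACTB, GAPDH and POLR2A.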

[11] = read-out: Glutamate-cysteine ligase regulatory (GCLM), GCLM (gene 2730); assay: LTEA_HepaRG_GCLM: Life Technologies and Expression Analysis (LTEA) Assay for Glutamate-cysteine ligase regulatory (GCLM) using HepaRG (AID 2283500)
Method in brief: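 Human liver HepaRG cultures receive test chemicals for 48 hours at up to 100 uM in 0.5% DMSO. GCLM expression is measured by qRT-PCR and analysed for increases or decreases against vehicle.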

[12] = read-out: Glutathione S-transferase M3 (GSTM3), GSTM3 (gene 2947); assay: LTEA_HepaRG_GSTM3: Life Technologies and Expression Analysis (LTEA) Assay for Glutathione S-transferase M3 (GSTM3) using HepaRG (AID 2283501)
Method in brief: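 Changes in GSTM3 expression, an oxidative-stress marker, were scored by bidirectional curve fitting against 0.5% DMSO vehicle. Human HepaRG cultures received chemicals for 48 h in duplicate, highest concentration 100 uM with half-log dilutions.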

[13] = read-out: Heat shock 70 kDa protein 1 (HSPA1A), gene 3303; assay: LTEA_HepaRG_HSPA1A: Life Technologies and Expression Analysis (LTEA) Assay for Heat shock 70 kDa protein 1 (HSPA1A) using HepaRG (AID 2283502)
Method in brief: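 HSPA1A induction in human HepaRG liver cells is measured after 48 h of chemical treatment (100 uM maximum, 0.5% DMSO vehicle). Expression comes from qRT-PCR normalized to endogenous controls.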

[14] = read-out: Hypoxia-inducible factor 1-alpha (Homo sapiens) (UniProt Q16665); assay: LTEA_HepaRG_HIF1A: Life Technologies and Expression Analysis (LTEA) Assay for Hypoxia-inducible factor 1 (HIF1A) Trancription factor using HepaRG (AID 2283503)
Method in brief: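 HepaRG, 48 h exposure, 8-pt half-log series from 100 uM, 0.5% DMSO vehicle, duplicates. Readout: HIF1A transcript by qRT-PCR (Fluidigm array), housekeeping-normalised. Bidirectional curve fit vs DMSO baseline.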

[15] = read-out: 3-Hydroxy-3-Methylglutaryl-CoA Synthase 2 (HMGCS2), HMGCS2 (gene 3158); assay: LTEA_HepaRG_HMGCS2: Life Technologies and Expression Analysis (LTEA) Assay for 3-Hydroxy-3-Methylglutaryl-CoA Synthase 2 (HMGCS2) using HepaRG (AID 2283504)
Method in brief: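 Expression of HMGCS2 in human HepaRG liver cells is measured by qRT-PCR 48 h after dosing (highest 100 uM, half-log series, 0.5% DMSO). Values come from bidirectional concentration-response fitting with DMSO as baseline.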

HGF (gene 3082) = assay: LTEA_HepaRG_HGF: Life Technologies and Expression Analysis (LTEA) Assay for Hepatocyte Growth Facto (HGF) using HepaRG (AID 2283505)
Method in brief: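 Gain or loss of HGF mRNA in human HepaRG liver cells after 48 h chemical exposure; eight concentrations up to 100 uM with 0.5% DMSO vehicle, quantified by TaqMan qRT-PCR.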

[16] = read-out: Insulin Like Growth Factor 1 (IGF1), IGF1 (gene 3479); assay: LTEA_HepaRG_IGF1: Life Technologies and Expression Analysis (LTEA) Assay for Insulin Like Growth Factor 1 (IGF1) using HepaRG (AID 2283506)
Method in brief: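 Using human HepaRG liver cells, IGF1 transcript induction or suppression is measured 48 h after dosing across eight concentrations capped at 100 uM. Values derive from bidirectional concentration-response fitting with DMSO as baseline.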

[17] = read-out: Early growth response protein 1 (EGR1) transcription factor, EGR1 (gene 1958); assay: LTEA_HepaRG_EGR1: Life Technologies and Expression Analysis (LTEA) Assay for Early growth response protein 1 (EGR1) transcription factor using HepaRG (AID 2283490)
Method in brief: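 Differentiated human HepaRG cells in serum-free induction medium were exposed in duplicate for 48 h to eight concentrations (top 100 uM, half-log steps) in 0.5% DMSO. EGR1 mRNA was quantified by qRT-PCR, normalized to ACTB, GAPDH and POLR2A, and fitted bidirectionally versus DMSO.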

Measured: AC50

Chain of Cytochrome P450 3A4 (Homo sapiens) (P08684 whole entry, looked up): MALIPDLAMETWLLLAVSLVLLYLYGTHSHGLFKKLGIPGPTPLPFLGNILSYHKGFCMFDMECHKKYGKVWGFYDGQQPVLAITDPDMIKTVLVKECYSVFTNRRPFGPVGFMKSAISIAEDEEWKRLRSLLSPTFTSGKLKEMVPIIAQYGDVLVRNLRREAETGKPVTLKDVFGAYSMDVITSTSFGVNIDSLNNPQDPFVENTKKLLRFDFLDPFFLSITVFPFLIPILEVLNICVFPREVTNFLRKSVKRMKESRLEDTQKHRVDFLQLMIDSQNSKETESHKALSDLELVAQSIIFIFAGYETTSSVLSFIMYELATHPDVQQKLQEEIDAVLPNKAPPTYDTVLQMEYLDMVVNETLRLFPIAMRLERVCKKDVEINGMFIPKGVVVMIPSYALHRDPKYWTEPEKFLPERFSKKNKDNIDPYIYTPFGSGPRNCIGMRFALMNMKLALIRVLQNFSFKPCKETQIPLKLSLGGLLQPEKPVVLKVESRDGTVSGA
Chain of Hypoxia-inducible factor 1-alpha (Homo sapiens) (Q16665 whole entry, looked up): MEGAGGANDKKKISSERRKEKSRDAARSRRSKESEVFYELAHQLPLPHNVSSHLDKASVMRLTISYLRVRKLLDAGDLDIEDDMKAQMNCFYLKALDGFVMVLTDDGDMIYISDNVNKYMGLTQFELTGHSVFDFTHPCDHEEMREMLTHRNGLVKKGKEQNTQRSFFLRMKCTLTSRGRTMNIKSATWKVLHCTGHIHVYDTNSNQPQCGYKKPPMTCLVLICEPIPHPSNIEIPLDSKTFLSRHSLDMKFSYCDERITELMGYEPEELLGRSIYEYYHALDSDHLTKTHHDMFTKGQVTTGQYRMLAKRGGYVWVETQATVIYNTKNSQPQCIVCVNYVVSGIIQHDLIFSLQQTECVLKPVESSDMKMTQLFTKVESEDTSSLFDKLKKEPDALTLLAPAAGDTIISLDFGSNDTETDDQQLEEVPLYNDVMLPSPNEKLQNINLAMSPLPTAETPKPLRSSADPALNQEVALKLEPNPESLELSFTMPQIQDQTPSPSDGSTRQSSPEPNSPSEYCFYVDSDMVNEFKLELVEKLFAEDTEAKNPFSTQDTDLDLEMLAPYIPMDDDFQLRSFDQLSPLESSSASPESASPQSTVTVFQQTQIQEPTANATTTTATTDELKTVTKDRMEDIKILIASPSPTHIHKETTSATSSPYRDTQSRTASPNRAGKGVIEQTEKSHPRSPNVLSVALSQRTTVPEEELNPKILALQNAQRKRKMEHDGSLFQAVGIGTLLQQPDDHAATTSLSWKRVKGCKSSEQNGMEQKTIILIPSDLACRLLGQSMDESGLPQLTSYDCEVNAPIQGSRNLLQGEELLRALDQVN
Chain of Cytochrome P450 3A7 (Homo sapiens) (P24462 whole entry, looked up): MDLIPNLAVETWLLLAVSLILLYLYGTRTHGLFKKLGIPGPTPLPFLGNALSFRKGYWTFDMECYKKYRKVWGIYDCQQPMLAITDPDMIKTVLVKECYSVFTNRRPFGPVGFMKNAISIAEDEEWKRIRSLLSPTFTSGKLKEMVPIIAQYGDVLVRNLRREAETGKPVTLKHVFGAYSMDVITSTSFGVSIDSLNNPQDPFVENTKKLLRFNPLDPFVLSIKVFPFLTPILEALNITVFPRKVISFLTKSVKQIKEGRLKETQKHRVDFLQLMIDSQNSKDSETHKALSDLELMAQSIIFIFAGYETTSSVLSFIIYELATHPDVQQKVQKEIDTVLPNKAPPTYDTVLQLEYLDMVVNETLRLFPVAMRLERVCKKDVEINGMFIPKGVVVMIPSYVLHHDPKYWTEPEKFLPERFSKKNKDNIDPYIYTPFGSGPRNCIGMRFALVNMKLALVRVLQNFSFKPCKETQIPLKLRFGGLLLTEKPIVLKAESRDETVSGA

CCOCCOC(C)=O
not listed: [17]
inactive: all other assays above

Cc1ccccc1[N+](=O)[O-]
inactive: all assays above

NS(=O)(=O)C(F)(F)C(F)(F)C(F)(F)C(F)(F)C(F)(F)C(F)(F)C(F)(F)C(F)(F)F
active: [1] 10.7 µM | [2] 28.9 µM | [3] 8.93 µM | [4] 11.4 µM | [5] 7.34 µM | CYP3A5 (gene 1577) 21 µM | [6] 9.04 µM | [7] 11.1 µM | [8] 8.86 µM | [9] 13 µM | [10] 5.02 µM | [11] 0.993 µM | [13] 75.5 µM | [14] 11.4 µM | [15] 12.8 µM | HGF (gene 3082) 12.9 µM | [16] 22.3 µM
inactive: [12]

O=C(O)C(F)(F)C(F)(F)C(F)(F)C(F)(F)C(F)(F)F
active: [6] 12 µM | [7] 13.3 µM | [15] 2.41 µM
not listed: CYP3A5 (gene 1577) | [17]
inactive: all other assays above

Oc1c(Cl)c(Cl)c(Cl)c(Cl)c1Cl
active: [1] 4.73 µM | [2] 11.7 µM | [3] 25.5 µM | [4] 1.58 µM | [5] 4.85 µM | [6] 2.35 µM | [7] 3.87 µM | [8] 3.88 µM | [9] 3.87 µM | [10] 1.97 µM | [11] 2.1 µM | [12] 4.88 µM | [13] 6.34 µM | [14] 5.16 µM | [15] 4.84 µM | [16] 6.52 µM
inactive: HGF (gene 3082)
